Assay outcomes as filed in PubChem.
In the library only some 9.2% were active in any assay of this set; here they are far more common.
HPGD block – qHTS Assay for Inhibitors of HPGD (15-Hydroxyprostaglandin Dehydrogenase). Potency, µM, without a hit: top-dose activity change, negative = inhibition, usual class: inhibitors. purified HPGD, NADH fluorescence kinetic, PGE2 substrate. 4.3% of 150,000 active. AID 894, 2007. 15-hydroxyprostaglandin dehydrogenase [NAD(+)] (Homo sapiens), P15428; further: on the % scale 0 is the no-effect control and ±100 the full control effect
Target sequence (P15428 whole entry, looked up): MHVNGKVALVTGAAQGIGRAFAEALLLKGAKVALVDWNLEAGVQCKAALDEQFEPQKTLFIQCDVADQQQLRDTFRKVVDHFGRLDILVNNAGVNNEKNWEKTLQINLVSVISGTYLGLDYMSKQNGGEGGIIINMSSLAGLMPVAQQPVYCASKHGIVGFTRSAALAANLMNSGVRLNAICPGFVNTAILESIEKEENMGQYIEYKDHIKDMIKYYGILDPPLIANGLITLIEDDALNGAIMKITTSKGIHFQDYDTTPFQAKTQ
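20 nM HPGD preincubated 15 min at room temperature with compound in 50 mM Tris-HCl pH 8, 0.01% Tween 20. Started with 1 mM NAD+ and 30 uM prostaglandin E2; NADH fluorescence (360/450 nm) read 5 times over 30-s intervals, last minus first.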
JMJD2E inh – qHTS Assay for Inhibitors of Human Jumonji Domain Containing 2E (JMJD2E). Lysine-specific demethylase 4E (Homo sapiens), B2RXH2. JMJD2E catalytic domain, FDH-coupled NADH fluorescence (FDH is formaldehyde dehydrogenase). Potency, µM (series often up to 57.1 µM), without a hit: at the top dose activity change, negative = inhibition, actives largely listed as inhibitors. 1.6% of 230,000 active;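 further: 0% = wells with enzyme and -100% = buffer wells without enzyme; nearly all actives have a fitted effect of over 50% in size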
Lamin A splicing – qHTS Assay for Modulators of Lamin A Splicing; 0.01% of 200,000 active; Potency, µM (doses to about 46.1 µM), for the others: at the top dose ratio change, negative = inhibition, most hits filed as inhibitors; HeLa LMNA splicing GFP/RFP minigene ratio, 48 h; active means well fitted inhibition curve with a large enough effect in the signal ratio, with a control signal flat, not every such curve was filed as active; inconclusive means small, poorly fitted or top-dose-only effect, or effect the other way, or a change in a side signal; the % refers to the signal ratio; further: on the % scale 0 is the no-effect control and ±100 the full control effect
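Read-out is the ratio of GFP to DsRed2 object intensity, acquired by 488 nm laser-scanning cytometry on HeLa lamin A-EGFP minigene reporter cells. Compound incubation 48 hrs at 37 °C in Opti-MEM with 2% FBS; DMSO 0.5% final.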
ALDH1A1 inh – qHTS Assay for Inhibitors of Aldehyde Dehydrogenase 1 (ALDH1A1); Potency, µM (top dose mostly 75.3 µM), for the others: at the top dose activity, negative = inhibition, actives largely listed as inhibitors; Aldehyde dehydrogenase 1A1 (Homo sapiens), P00352; Purified ALDH1A1, NADH fluorescence, propionaldehyde substrate; 7.3% of 220,000 active;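 further: plate controls were no enzyme wells and a reference inhibitor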
Target sequence (P00352 whole entry, looked up): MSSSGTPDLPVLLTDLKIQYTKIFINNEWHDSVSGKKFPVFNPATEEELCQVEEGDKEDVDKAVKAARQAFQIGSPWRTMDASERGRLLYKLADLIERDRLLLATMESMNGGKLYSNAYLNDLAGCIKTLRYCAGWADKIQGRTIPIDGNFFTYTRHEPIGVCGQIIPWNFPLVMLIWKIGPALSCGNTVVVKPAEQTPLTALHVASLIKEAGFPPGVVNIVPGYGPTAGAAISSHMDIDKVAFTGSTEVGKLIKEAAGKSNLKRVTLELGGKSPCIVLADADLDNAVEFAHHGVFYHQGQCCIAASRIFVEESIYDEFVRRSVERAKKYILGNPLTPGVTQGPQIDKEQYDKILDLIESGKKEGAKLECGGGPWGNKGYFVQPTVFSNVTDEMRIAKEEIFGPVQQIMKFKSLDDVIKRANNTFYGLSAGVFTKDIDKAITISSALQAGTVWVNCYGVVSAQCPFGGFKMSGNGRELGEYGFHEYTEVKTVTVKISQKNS
HTT ATP protect – qHTS Multiplex Assay to Identify Dual Action Probes in a Cell Model of Huntington: Cytoprotection (ATP). PC12 HTT-Q103 induced, cytoprotection, ATP luminescence, 40 h. Potency, µM (highest dose often 56.4 µM), without a hit: cytoprotection (ATP increase), most hits filed as activators. 0.14% of 230,000 active. AID 1471, 2008; active means well fitted curve in the direction sought with a large enough effect; inconclusive means small, poorly fitted or top-dose-only effect, or another doubt; inactive means no such curve, though single readings can be large; an effect the other way counts as inactive or inconclusive; further: % of control where 0% means no effect; nearly all actives have a fitted effect of over 45% in size
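PC12 cells with ecdysone-inducible HTT exon 1 Q103-GFP, induced with 100 nM tebufenozide and co-treated with library compounds in a dose series (1536-well, 1500 cells/well). Cytoprotection read as ATP content by ATPlite luminescence.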
HttQ103 aggreg – qHTS Multiplex Assay to Identify Dual Action Probes in a Cell Model of Huntington: Aggregate Formation (GFP) | PC12 HttQ103-GFP aggregates, Acumen cytometry, 40 h | Potency, µM (doses to about 46.1 µM), inactives show at the highest dose activity change, negative = inhibition, most hits filed as inhibitors | 1.1% of 220,000 active; active means well fitted curve in the direction sought with a large enough effect; inconclusive means small, poorly fitted or top-dose-only effect, or another doubt; inactive means no such curve, though single readings can be large; an effect the other way counts as inactive or inconclusive; further: on the % scale 0 is the no-effect control and ±100 the full control effect; nearly all actives have a fitted effect of over 60% in size
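Huntingtin Q103 exon 1–GFP aggregates in induced PC12 cells (100 nM tebufenozide) were quantified by cytometry from lysates, with compounds dosed in titration.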
* hit, by the source's call; ! = not confirmed by another sample; [ ] = remark or other dose. Unless noted, the call rests on the fitted dose curve; in most records, active means well fitted inhibition curve with a large enough effect (not every such curve was filed as active); inconclusive means small, poorly fitted or top-dose-only effect, or another doubt; inactive means no such curve, though single readings can be large or run the other way. Potency means the concentration at half of the fitted maximal effect.

c1ccc(N2CCN(Cc3ccnc4ccccc34)CC2)cc1 was read as HPGD block -13.8%, JMJD2E inh inconclusive, Lamin A splicing inconclusive, ALDH1A1 inh 15.8µM*, HTT ATP protect 5.5% and HttQ103 aggreg -7.1%.
NC(=O)c1cccc([N+](=O)[O-])c1 was read as HPGD block 0.2%, ALDH1A1 inh -0.2% and HTT ATP protect -2.2%.
`O=C(O)COc1ccc(/C=C2\SC(=Nc3ccccc3)N(c3ccccc3)C2=O)cc1` gave JMJD2E inh 1.9%, ALDH1A1 inh 17.8µM*, HTT ATP protect -17.8% and HttQ103 aggreg -19.6%.
`O=c1c2ccccc2nnn1CSc1nnc2sc3ccccc3n12` gave HPGD block -24.6%, JMJD2E inh 1.1%, Lamin A splicing 12.3%, ALDH1A1 inh 12.6µM*, HTT ATP protect 0.6%[1.9 µM] and HttQ103 aggreg 8.0%.
`COc1cc2c(C(=O)NCc3ccc4c(c3)OCO4)cn(CC(C)C)c(=O)c2cc1OC` gave HPGD block -2.6%, JMJD2E inh -20.0%, Lamin A splicing -13.5%, ALDH1A1 inh 0.141µM*, HTT ATP protect -6.7%[10 µM] and HttQ103 aggreg -6.7%.
Screening CCCN1C[C@@H](CSC)C[C@H]2c3cccc4[nH]cc(c34)C[C@@H]21 returned HTT ATP protect 17.6%[1.9 µM].
`CCOc1ccc(S(=O)(=O)N(CC)CC)cc1NS(=O)(=O)c1ccc(F)c(F)c1F` gave HPGD block -1.1%, JMJD2E inh 4.8%, Lamin A splicing -15.9%, ALDH1A1 inh inconclusive, HTT ATP protect -0.5%[10 µM] and HttQ103 aggreg 7.7%.
Cc1ccccc1-c1noc(-c2ccccc2C(=O)NCc2ccco2)n1 was read as JMJD2E inh 5.0%, ALDH1A1 inh 14.1µM*, HTT ATP protect 0.5%[10 µM] and HttQ103 aggreg 15.4%[9.22 µM].
For COc1cc(OC)cc(-n2nnnc2SCC(=O)N2CCCc3ccccc32)c1 the results were HPGD block -17.6%, JMJD2E inh -2.0%, Lamin A splicing -9.3%, ALDH1A1 inh 2.82µM*, HTT ATP protect 13.3%[10 µM] and HttQ103 aggreg 2.0%.
Screening CC(C)Cc1nnc(NC(=O)Cc2ccccc2[N+](=O)[O-])s1 returned HPGD block 31.6µM*, JMJD2E inh -0.3%, Lamin A splicing -6.2%, ALDH1A1 inh inconclusive, HTT ATP protect 20.8%[10 µM] and HttQ103 aggreg 3.2%.
Cc1nc(NCc2ccccc2)c2nc(-c3ccccc3)n(CC3CCN(C)CC3)c2n1 was read as HPGD block -22.6%, JMJD2E inh inconclusive, ALDH1A1 inh -13.6% and HTT ATP protect 10.3%.
For CCOC(=O)CSC1=C(C#N)C(c2ccc(F)cc2)C(C(C)=O)=C(C)N1 (stereo not drawn) the results were HPGD block -26.7%, JMJD2E inh inconclusive, Lamin A splicing 11.2%, ALDH1A1 inh 22.4µM*, HTT ATP protect -48.1% and HttQ103 aggreg inconclusive.
COc1ccc(S(=O)(=O)n2nc(-c3ccco3)nc2NCc2ccc(OC)c(OC)c2)cc1 was read as Lamin A splicing -6.2%[46 µM].
Screening CC(NS(=O)(=O)c1ccccc1)C(=O)NCc1ccco1 (stereo not drawn) returned HPGD block inconclusive, JMJD2E inh -4.9%, Lamin A splicing 15.3%, ALDH1A1 inh 23.8µM*, HTT ATP protect -30.9% and HttQ103 aggreg -6.7%.
`COc1ccc(CCNC(=O)c2ccc(-c3ccc([N+](=O)[O-])cc3)o2)cc1OC` gave HPGD block -8.0%, JMJD2E inh -8.7%, Lamin A splicing inconclusive, ALDH1A1 inh 10µM*, HTT ATP protect -5.3%[1.9 µM] and HttQ103 aggreg -3.2%.
C#C[C@]1(O)CC[C@H]2[C@H]3[C@H](CC[C@@]21C)C1=C(CC(=O)CC1)C[C@@H]3C was read as HTT ATP protect -11.1% and HttQ103 aggreg 8.2%.
For COc1ccc(Oc2ncc3ncc(=O)n(C4CC4)c3n2)cc1 the results were Lamin A splicing -4.9%, ALDH1A1 inh -9.3% and HTT ATP protect inconclusive.
Screening S=C(c1ccc2c(c1)OCO2)N1CCCCC1 returned HPGD block -26.4%, JMJD2E inh 11.6%, Lamin A splicing -1.1%, ALDH1A1 inh -6.0%, HTT ATP protect 7.3% and HttQ103 aggreg 19.5%.
`N[C@@H](Cc1c[nH]c2ccccc12)C(=O)NCC(=O)O` gave HTT ATP protect -8.5%.
Cc1oc(C(C)(C)C)cc1C(=O)N1CCN(C(c2ccccc2)c2ccccc2)CC1 was read as JMJD2E inh -3.2%, Lamin A splicing 7.7%[46 µM], ALDH1A1 inh 8.91µM*, HTT ATP protect -9.9%[10 µM] and HttQ103 aggreg -1.2%[9.22 µM].
For O=C(Nc1ccc(C(F)(F)F)cc1)C1(c2cccs2)CCOCC1 the results were Lamin A splicing 19.7%[46 µM].
`Nc1ccc(S(N)(=O)=O)cc1` gave HPGD block -1.8%, JMJD2E inh 2.2%, Lamin A splicing -8.2%, ALDH1A1 inh -7.4%, HTT ATP protect -27.0% and HttQ103 aggreg 15.0%.
`Cc1c(C#N)c(NC(=O)CCl)n(Cc2ccc(F)cc2)c1C` gave JMJD2E inh -29.2%, ALDH1A1 inh inconclusive, HTT ATP protect -90.5% and HttQ103 aggreg 6.31µM*.
Cn1cc(-c2ccccc2C(N)=O)c(=O)c2cc(Cl)ccc21 was read as JMJD2E inh inconclusive, Lamin A splicing 1.9%[46 µM], ALDH1A1 inh -9.3%, HTT ATP protect 11.0%[10 µM] and HttQ103 aggreg 9.0%.
For CC1CCCN(C(=O)C2CCN(S(=O)(=O)c3cccc4cccnc34)CC2)C1 (stereo not drawn) the results were HPGD block 14.1µM*, JMJD2E inh 14.0%, Lamin A splicing 1.8%, ALDH1A1 inh inconclusive, HTT ATP protect -15.9% and HttQ103 aggreg inconclusive.
O=C(CNc1ccccc1)c1ccc([N+](=O)[O-])cc1 was read as HPGD block inconclusive, JMJD2E inh -8.4%, Lamin A splicing -11.2%, ALDH1A1 inh 3.55µM*, HTT ATP protect 27.5%[10 µM] and HttQ103 aggreg 13.6%.
Screening CCOC(=O)C1(CCCc2ccccc2)CCN(C(=O)c2cc(C)nc(C)n2)CC1 returned JMJD2E inh 0.4%, Lamin A splicing inconclusive, ALDH1A1 inh inconclusive, HTT ATP protect -1.2%[10 µM] and HttQ103 aggreg 1.7%[9.22 µM].
